PfHsp90 yeast 2: reduces growth (ATP signal) of yeast expressing P. falciparum Hsp90; S. cerevisiae expressing PfHsp90, BacTiter-Glo ATP, 48 h; yeast lacking PDR1 and PDR3 efflux regulators; inhibition, % at 9.4 µM; actives 0.32% (n = 310,000); AID 504621;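 active means every replicate shows inhibition above about 80%, whatever the replicate mean, limit read from the data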;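 further: 0% = DMSO neutral controls and 100% = 20 µM radicicol positive controls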
NALP1 yeast inh: NALP1 inhibition. AID 2071. actives 0.61% (n = 280,000). S. cerevisiae NALP1/ASC/caspase-1 growth, X-gal OD620, 72 h. inhibition, % at 10 µM; in the data active means inhibition mostly above about 24%, no sharp cut-off; inactive means mostly below about 32%
tim10-1 inh: inhibits growth of tim10-1 mutant yeast. S. cerevisiae tim10-1 ts strain growth, BacTiter-Glo, 24 h. inhibition, % at 20 µM. actives 2.2% (n = 330,000). AID 463190;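 active means inhibition of at least 40%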;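 further: mutant grown at 25 °C; 0% = DMSO wells with yeast and 100% = wells holding no yeast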
tim23-1 inh: growth inhibitors of tim23-1 mutant yeast; AID 463212; actives 1.3% (n = 330,000); inhibition, % at 20 µM; S. cerevisiae tim23-1 growth, BacTiter-Glo luminescence, 24 h;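 active means growth inhibition of the mutant yeast at or above 50%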;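 further: temperature-sensitive mutant grown at 25 °C; plate controls were DMSO-treated mutant yeast for no effect and medium wells lacking yeast for full effect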
TIM10 inh: TIM10 yeast growth inhibition. actives 1.4% (n = 330,000). S. cerevisiae TIM10 strain growth, BacTiter-Glo luminescence, 24 h. AID 463195. inhibition, % at 10 µM;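 active means inhibition of 40% or more at the single tested concentration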;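 further: wild-type TIM10 isogenic control strain grown at permissive 25 °C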
NALP3 yeast inh: inhibitors of NALP3 inflammasome in yeast; Yeast reconstituted NLRP3/ASC/caspase-1, beta-gal luminescence, 24 h; inhibition, % at 10 µM; actives 0.39% (n = 330,000);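 active means inhibition of 50% or more; inactive means inhibition below 50%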;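 further: plate controls were induced DMSO wells for no effect and uninduced yeast grown without galactose for full effect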
tim23-1 conf: confirmation of tim23-1 mutant yeast growth inhibitors. shares compounds with tim23-1 inh. S. cerevisiae tim23-1 growth, BacTiter-Glo luminescence, 24 h. inhibition, % at 20 µM. actives 83% (n = 4,400);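 active means inhibition above about 39% in either of two replicate wells at 20 µM, limit read from the data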;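 further: temperature-sensitive tim23-1 mutant grown at 25 °C; 0% = DMSO wells with yeast and 100% = medium wells without yeast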
Numbers without * were called inactive; / = no result given. Compounds with a hit are over-represented: about 4.2% of the library has one in this group of screens.

SMILES	PfHsp90 yeast 2	NALP1 yeast inh	tim10-1 inh	tim23-1 inh	TIM10 inh	NALP3 yeast inh	tim23-1 conf
COc1cccc(C(=O)C(C#N)=C(SC)SC)c1	-0.7	22.9	14.2	60.0*	38.2	-6.6	76.8*
COC(=O)Nc1ccc2c(c1)Nc1ccccc1CC2	7.6	1.9	31.8	65.7*	6.0	11.7	42.5*
CCOc1cc(/C=N/NC(=O)C2CCCC2)ccc1OC(C)C	-15.4	5.3	27.4	20.9	10.9	3.2	/
Clc1nnc2c3ccccc3ccn12	-8.7	/	/	/	/	/	/
COc1ccc(C(=O)NC(=S)N2CCC(C)CC2)cc1Br	7.5	7.8	36.9	56.9*	28.4	26.1	36.9
CCCc1nc2sc3ccccc3c(=O)c2c(=O)n1Cc1ccc(OC)cc1	/	6.3	33.3	52.2*	17.6	16.7	44.6*
C=CCn1c(C)cc(C(=O)CSc2nc3ccccc3[nH]2)c1C	/	2.7	12.1	33.1	20.2	1.0	/
COc1ccc(/C=C2\CCC(C3CCCC3)C2=O)cc1Cn1cccn1 (stereo not given)	19.4	18.2	26.1	31.5	18.1	27.0	/
Oc1ccc(/C=N/Nc2cccc(Cl)n2)c(O)c1	1.1	-11.1	-48.6	56.0*	4.2	37.8	44.0*
COc1ccc(-c2csc3ncnc(NCCN4CCOCC4)c23)cc1	-3.9	-4.4	18.7	25.1	10.7	9.7	/
COc1cccc(N2CC(NC(=O)C(=O)c3c[nH]c4ccccc34)CC2=O)c1 (stereo not given)	/	/	12.9	18.3	11.3	15.3	/
O=c1c(Cl)c(NCc2ccco2)cnn1C12CC3CC(CC(C3)C1)C2	13.8	16.2	-21.0	31.3	-11.5	18.3	/
OC(COc1cccc2ccccc12)CN1CCN(c2cccc(Cl)c2)CC1 (stereo not given)	-2.4	18.2	3.7	69.0*	-4.8	24.5	-36.8
C=CCn1c(C)cc(C(=O)CSc2nnc(NC(C)C)s2)c1C	10.3	3.1	-32.6	-9.0	-8.6	15.2	/
COc1cc2nc(N(CCCN(C)C)C(=O)c3ccc(S(=O)(=O)N4CCc5ccccc54)cc3)sc2cc1OC	8.6	/	15.9	13.9	1.0	6.5	/
CCc1c(C)nc2cc(-c3ccc(OC)c(OC)c3)nn2c1NCC1CC1	10.1	-2.1	33.1	68.5*	13.6	23.5	45.9*
Cc1ccc(N=Cc2cc(Cl)cc(Cl)c2O)nc1	-33.6	37.1	8.5	66.0*	10.4	5.4	75.9*
CC12CC3CC1C(C(=O)O2)C3C(=O)O (stereo not given)	6.6	/	/	/	/	/	/
Cc1cc(NCCCCCCCNc2cc(C)nc3cc([N+](=O)[O-])ccc23)c2ccc([N+](=O)[O-])cc2n1	26.0	/	/	/	/	/	/
CSc1nccc(N/N=C/c2ccccc2)n1	-19.3	26.8	28.2	16.0	-3.3	29.6	/
CC12CCC(=O)N1C(C(=O)NNC(=O)c1ccccc1)CS2 (stereo not given)	/	/	-4.0	-11.7	-11.8	7.7	/
O=C(NC(=S)Nc1cccc(O)c1)C1CCCCC1	/	/	27.5	50.8*	35.2	-9.6	42.4*
CCc1c(C)sc2nc(C(C)C)nc(SCC(=O)N3CCc4ccccc4C3)c12	/	32.2	19.2	50.6*	23.9	8.5	41.0*
Cc1cnc(NC(=O)c2cc3c(s2)CCCC3)s1	-1.7	12.3	26.5	54.8*	28.3	34.9	46.8*
OC(COc1ccc(Cl)c2ccccc12)CN1CCN(c2ccccn2)CC1 (stereo not given)	3.1	28.3	1.3	63.0*	6.7	49.0	4.5
SMILES	PfHsp90 yeast 2	NALP1 yeast inh	tim10-1 inh	tim23-1 inh	TIM10 inh	NALP3 yeast inh	tim23-1 conf
S=c1[nH]nc(COc2ccccc2)n1/N=C/c1cccc(Cl)c1Cl	-46.1	10.6	31.6	61.2*	39.0	24.7	44.4*
COc1ccc(OC)c(S(=O)(=O)N2CCC(C(=O)NCc3ccncc3)CC2)c1	15.7	5.4	-5.6	-9.7	-1.9	17.4	/
COc1ccc2ccccc2c1/C=N/NC(=S)NCCN1CCOCC1	16.4	9.6	22.9	8.7	20.7	2.3	/
COc1ccc(CNC(=O)[C@@H](C)NC(=O)C2CCN(C(=O)[C@@H](N)CCSC)CC2)cc1	8.2	17.0	5.3	6.4	-0.6	0.9	/
Clc1ccc(Cl)c(-c2nn3c(COc4ccccc4)nnc3s2)c1	-14.1	-2.8	35.7	5.9	1.8	-13.8	/
CC(C)Nc1nc(N)c(C(=O)C23CC4CC(CC(C4)C2)C3)s1	4.1	/	24.1	53.1*	15.9	4.8	55.7*
FC(F)(F)c1cccc(Sc2cc(C(F)(F)F)nc(-c3ccccn3)n2)c1	36.6	17.6	28.1	51.1*	24.5	21.9	42.7*
CN1CCN(NC(=O)c2cccc(Br)c2)CC1	-6.3	14.3	0.3	-3.4	20.8	14.0	/
CCCC(=O)NC(c1ccccc1)c1ccc2cccnc2c1O (stereo not given)	113.3*	18.0	25.8	58.1*	-7.9	11.5	60.2*
O=[N+]([O-])c1cccc(-c2nnc(-c3ccccc3)o2)c1	-4.7	-8.8	17.5	-8.9	23.0	23.5	/
CCC1CCc2sc(C(=O)N(C)CC(=O)Nc3ccc(OC)cc3)cc2C1 (stereo not given)	-15.0	/	32.7	50.6*	0.5	37.9	45.0*
Cc1ccc(NC(=O)C2CCN(S(C)(=O)=O)CC2)cc1Cl	2.8	14.0	-3.7	12.8	-3.8	13.1	/
COC(=O)c1c(C)cc(O)c(C=O)c1O	-0.3	/	8.8	56.3*	0.0	7.7	45.3*
Cc1cccc(NC(=S)N2CCN(C(=O)c3ccco3)CC2)c1	-10.5	14.9	7.3	-1.1	10.2	19.1	/
CC(=O)c1ccc(S(=O)(=O)N(C)C(C)CCc2ccco2)cc1 (stereo not given)	-27.3	9.4	32.8	21.8	-1.4	24.1	/
O=c1cc(-c2ccccc2Cl)oc2c(NS(=O)(=O)c3ccccc3OC(F)(F)F)ccc(O)c12	29.6	-4.1	17.6	3.3	-7.8	42.5	/
O=C1c2ccccc2NC(c2ccc(-c3ccc(C(F)(F)F)cc3)o2)N1O (stereo not given)	101.3*	/	-14.5	65.3*	8.0	3.8	59.0*
COc1ccccc1C(=O)NC(=S)Nc1cccc2cc(O)ccc12	0.0	0.0	33.1	53.5*	18.8	26.3	46.0*
CCc1ccc(NC(=O)c2ccc3nc(N)sc3c2)cc1	-35.4	39.7*	6.9	54.4*	-19.1	27.6	30.8
CCOC(=O)c1nn(-c2ccccc2C)c(=O)c2c(N)scc12	0.7	17.1	18.5	4.5	-6.0	15.2	/
COc1ccc(CC(=O)Nc2cccc(-c3ccc4nncn4n3)c2)cc1OC	-32.9	5.4	7.3	4.3	10.1	-12.7	/
Cc1cccn2c(=O)c3cc(C(=O)NC4CCCC4)c(=N)n(CC4CCCO4)c3nc12 (stereo not given)	-15.6	4.1	-3.7	3.2	5.3	-0.2	/
Cc1ccc(-c2[nH]nc(N)c2N=Nc2cccc(Cl)c2C)cc1	/	9.2	/	/	/	/	/
CSC(SC)=C(C#N)C(=O)c1ccccc1	2.5	-8.4	37.0	80.2*	10.3	8.0	84.6*
